An excerpt weighted towards active compounds, which were near 11% of everything screened.
HPGD block – inhibitors of human 15-hydroxyprostaglandin dehydrogenase (HPGD) | Potency, µM, inactives show top-dose activity change, negative = inhibition, usual class: inhibitors | 150,000 compounds, 4.3% hits | purified HPGD, NADH fluorescence kinetic, PGE2 substrate | P15428; active = well fitted inhibition curve with a large enough effect, not every such curve was filed as active; inconclusive = small, poorly fitted or top-dose-only effect, or another doubt; inactive = no such curve, though single readings can be large or run the other way; note: potency is the fitted concentration of half-maximal effect
Target sequence (P15428 whole entry, looked up): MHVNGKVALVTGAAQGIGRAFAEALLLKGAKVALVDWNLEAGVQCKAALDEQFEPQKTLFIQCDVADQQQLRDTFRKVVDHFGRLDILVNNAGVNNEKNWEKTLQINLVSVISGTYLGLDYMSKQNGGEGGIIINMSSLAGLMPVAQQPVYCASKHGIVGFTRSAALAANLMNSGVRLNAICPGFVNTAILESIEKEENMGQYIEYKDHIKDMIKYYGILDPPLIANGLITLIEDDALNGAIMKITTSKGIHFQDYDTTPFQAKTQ
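NADH formation kinetics: reaction with 30 uM PGE2 and 1 mM NAD+ (final), 20 nM enzyme, Tris-HCl pH 8 with Tween 20, after 15 min compound preincubation at room temperature. Fluorescence change, last versus first of five reads.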
ALDH1A1 block – blocks purified human ALDH1A1 activity; Purified ALDH1A1, NADH fluorescence, propionaldehyde substrate; Potency, µM (series often up to 75.3 µM), inactives show at the highest dose activity, negative = inhibition, actives largely listed as inhibitors; 220,000 compounds, 7.3% hits; AID 1030; active = well fitted inhibition curve with a large enough effect, not every such curve was filed as active; inconclusive = small, poorly fitted or top-dose-only effect, or another doubt; inactive = no such curve, though single readings can be large or run the other way;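 note: potency is the fitted concentration of half-maximal effect; plate controls were no enzyme wells and a reference inhibitor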
12-hLO inh – blocks human 12-lipoxygenase activity; Potency, µM (series often up to 57.1 µM), without a hit: at the highest dose activity change, negative = inhibition, actives largely listed as inhibitors; purified 12-hLO, xylenol orange hydroperoxide absorbance; P18054; 150,000 compounds, 0.12% hits; note: potency is the fitted concentration of half-maximal effect; nearly all actives have a fitted effect of over 55% in size
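Xylenol orange chromogenic assay: hydroperoxide from 12hLO oxidises Fe(II), giving red-shifted Fe(III)-XO absorbance. Conditions: 150 nM enzyme, 40 uM arachidonic acid, 25 mM Hepes pH 7.0, 0.01% Triton X-100, 30 min, room temperature.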
IMPase inh – membrane-permeable compound that blocks inositol monophosphatase. P97697. CHO-M1 cells, IP1 accumulation, HTRF TR-FRET ratio. inhibition (IP1 accumulation), % at 46.1 µM. 120,000 tested, under 10 active. AID 901; active = well fitted curve in the direction sought with a large enough effect in the signal ratio, not every such curve was filed as active; inconclusive = small, poorly fitted or top-dose-only effect, or a change in a side signal; inactive = no such curve, though single readings can be large or run the other way; the % refers to the signal ratio;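 note: cells stimulated with carbachol in lithium chloride buffer; plate controls were DMSO basal wells for no effect and reference inhibitor wells for full effect; higher means more IMPase inhibition seen as more IP1 and lower FRET ratio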
Target sequence (P97697 whole entry, looked up): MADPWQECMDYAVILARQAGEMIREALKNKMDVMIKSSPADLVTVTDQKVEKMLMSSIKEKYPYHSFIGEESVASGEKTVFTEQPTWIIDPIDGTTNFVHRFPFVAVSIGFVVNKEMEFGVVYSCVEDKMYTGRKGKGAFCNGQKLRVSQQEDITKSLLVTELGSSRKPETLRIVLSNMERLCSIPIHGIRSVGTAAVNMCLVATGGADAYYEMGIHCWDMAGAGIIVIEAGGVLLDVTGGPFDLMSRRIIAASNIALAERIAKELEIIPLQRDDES
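CHO-M1, 2000 cells/well, cultured 16–30 h; cpd up to 46 uM; carbachol (50 uM solution, stimulation buffer w/ 50 mM LiCl, pH 7.4), 30 min 37C; IP-One TR-FRET, 10 min RT; Ex 320/Em 665, 620; Hill-fit AC50.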
PNC assembly inh – inhibitors of perinucleolar compartment assembly | activity change (PNC), negative = inhibition, % at 10 µM | PC3M PTB-GFP, PNC prevalence imaging, 16 h; active compounds read low | 140,000 compounds, 3.1% hits;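 active = readout at or below -70, meaning at least 70% loss of cells showing the perinucleolar compartment, a nuclear body marking cancer cells; inconclusive = readout between -30 and a set limit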;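 note: plate controls were DMSO wells for no effect and camptothecin positive control wells for full effect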
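Read-out is percentage of cells bearing a perinucleolar compartment, from automated 20x imaging of fixed, Hoechst-stained PC3M PTB-GFP cells. Cells were seeded 4 h, then exposed 16 h to compound (23 nl of library stock) in duplicate plates.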
IMPase Li inh – IMPase inhibition in cells with lithium potentiation | CHO-M1 cells, IP1 TR-FRET (IP-One), carbachol + lithium | Potency, µM (top dose mostly 59.4 µM), without a hit: top-dose activity, negative = IMPase inhibition, hits mostly inhibitors | 210,000 compounds, 0.35% hits;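 note: IP1 builds up when IMPase is blocked and the TR-FRET signal falls; potency is the fitted concentration of half-maximal effect; plate controls were basal vehicle for no effect and high inhibitor control for full effect; nearly all actives have a fitted effect of over 50% in size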
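CHO cells stably expressing M1 receptor (2000/well) were cultured 16–30 h, then exposed to compounds with a small lithium addition for 30 min at 37C. IP1 was measured by TR-FRET competition; AC50 from Hill fits.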
An asterisk follows results filed as active; ? = inconclusive; / = no result shown; [ ] = another dose, or the depositor's remark. Unless noted, calls come from the whole dose curve; as a rule, active = well fitted curve in the direction sought with a large enough effect; inconclusive = small, poorly fitted or top-dose-only effect, or another doubt; inactive = no such curve, though single readings can be large; an effect the other way counts as inactive or inconclusive. Unless noted, % is set by controls: 0 for no effect and ±100 for the full control effect.

SMILES	HPGD block	ALDH1A1 block	12-hLO inh	IMPase inh	PNC assembly inh	IMPase Li inh
CNc1c(C(=O)O)ccc2c1C(=O)c1ccccc1C2=O	-14%	2%	2%	/	-11	54%
CC(=O)OC[C@@H]1O[C@@H](O/N=C2/C[C@@H](O)[C@@H](O)[C@@H]3[C@H]4C(=O)N(c5ccc(F)cc5F)C(=O)[C@@H]4CC[C@H]23)[C@H](OC(C)=O)[C@H](OC(C)=O)[C@@H]1OC(C)=O	/	1%[13.5 µM]	/	/	/	/
CCCC(=O)c1ccc(N2CCN(C(=O)c3ccccc3Br)CC2)c(F)c1	-14%	16µM*	-5%	?	28	45%[38.3 µM]
Fc1ccc(NC(=S)Nc2ccccc2N2CCOCC2)cc1Cl	/	-11%	/	/	/	0%
CCNS(=O)(=O)c1ccc(NC(=S)NCc2ccco2)cc1	-17%	22µM*	-1%	/	1	-5%
CC1(C)CC(=O)C(C=Nc2ccccc2)=C(O)C1	/	3%	-3%	-2	-19	/
CCOC(=O)c1cc(NC(=O)c2ccc(Cl)cc2)c(=O)n2c1oc1ccccc12	/	/	/	0	/	/
COc1ccccc1C(=O)NC(=S)N1CCCc2ccccc21	8.9µM*	3.2µM*	-13%	10	-11	27%[38.3 µM]
CCOc1cccc(C(=O)c2ccc(O)c(O)c2O)c1	16µM*	1.6µM*	?	/	/	38%
Clc1ccc(Nc2ccc(NCc3ccccc3)nn2)cc1	5.6µM*	-10%	-7%	/	3	4%
CC(C)(C)c1cc(CN2CCCCC2)cc(C(C)(C)C)c1O	-2%	14µM*	-28%	0	-23	61%[38.3 µM]
COc1ccc(CNc2ncncc2-c2ccc3c(c2)OCO3)c(OC)c1	-26%	?	7%	/	/	14%
Cc1cc(N)n(-c2ccc(S(=O)(=O)c3ccc(C(C)C)cc3)cc2)n1	/	35µM*	/	/	/	16%
Cc1ccc2ncccc2c1NS(=O)(=O)c1ccccc1	-7%	32µM*	-15%	7	-16	14%[38.3 µM]
N#CC1=C(N)NC(SCc2ccc(Br)cc2)=C(C#N)C12CCCCC2	-12%	?	-9%	10	35	7%
COc1cccc(-c2ccc3ncnc(Nc4ccccc4)c3c2)c1	/	4%	/	/	/	11%
Cc1nc(CSc2n[nH]c(=O)n2-c2ccccc2)cs1	/	-4%	/	/	/	/
CC(C)(C)NS(=O)(=O)c1cnc(Cl)c(Cl)c1	-5%	32µM*	7%	5	55	1%[38.3 µM]
O=C1C=CC2(OCCCO2)C(Br)=C1CO	?	2%	/	/	/	9%
O=C(/C=C/c1ccco1)c1ccc(NC(=O)C23CC4CC(CC(C4)C2)C3)cc1	?	25µM*	-3%	4	44	14%
CC1(C)CC1C(=O)Nc1ccc([N+](=O)[O-])cc1Br (stereo not given)	/	-6%	-1%	-2	-24	/
Cc1ccc(Cn2c(CN3CCOCC3)nc3c2c(=O)n(C)c(=O)n3C)cc1	-15%	10µM*	12%	-19	-100*	-1%
CCOc1cc(/C=C2\SC(=S)N(C(C(=O)O)c3ccccc3)C2=O)ccc1O (stereo not given)	/	32µM*	/	/	/	/
O=C(CCCCCN1C(=O)c2ccccc2C1=O)NC1CCCC1	4.5µM*	?	-4%	2	-1	-1%[38.3 µM]
O=C(CCCCCN1C(=O)c2ccccc2C1=O)Nc1ccc(F)cc1	18µM*	?	4%	4	-100*	15%
SMILES	HPGD block	ALDH1A1 block	12-hLO inh	IMPase inh	PNC assembly inh	IMPase Li inh
O=C(NC1CC1)c1nc2c(nnn2Cc2ccccc2Cl)c(=O)[nH]1	16µM*	-1%	3%	-1	?	4%
O=C(NC(=S)Nc1ccc(N2CCOCC2)cc1)c1ccccc1	/	?	/	/	/	11%
Cc1ccccc1C(=O)NNc1ccc([N+](=O)[O-])cc1	-10%	?	-12%	19	1	-8%[38.3 µM]
O=c1cc(-c2ccc(O)c(O)c2)oc2cc(OC3OC(CO)C(O)C(O)C3O)cc(O)c12 (stereo not given)	-1%	?	-11%	1	/	15%
O=S1(=O)CCC(NC(=S)N2CCOCC2)C1 (stereo not given)	-7%	-3%	-2%	/	-102*	-8%
CCN(CC)CCCN1C(=O)C(=O)/C(=C(/O)c2ccc3c(c2)OCCO3)C1c1ccc(C)o1 (stereo not given)	-15%	25µM*	-13%	-1	-19	5%[38.3 µM]
Cc1cccc(NC(=O)CSc2nnc(-c3ccncc3)n2C)c1	-7%	-3%	3%	8	14	3%[38.3 µM]
CN(C)c1ncc2nc(-c3cccs3)c(=O)n(CCc3ccccc3)c2n1	/	?	/	/	/	-1%
CCC/C=C(\CCC)C(NC(=O)c1ccc(-c2ccccc2)cc1)c1ccc(C(=O)OC)cc1 (stereo not given)	-26%	3%	6%	/	/	-8%
O=C(CSc1ccccc1)Nc1ccc(S(=O)(=O)NCC2CCCO2)cc1 (stereo not given)	?	22µM*	-3%	7	?	22%[38.3 µM]
COc1ccc(C2Nc3ccccc3C(=O)N2NS(=O)(=O)c2ccccc2)cc1OC (stereo not given)	/	?	/	/	/	-1%
Cn1cccc1Cc1nnc(SCC(=O)Nc2cccc(F)c2)n1-c1ccc(F)cc1	-2%	?	-1%	9	-29	16%
CCn1c(CSc2nc(C)cc(C)n2)nnc1SCC(=O)Nc1cccc2ccccc12	4%	-3%	-1%	-3	-107*	24%[38.3 µM]
Brc1ccc(-c2nn3c(-c4ccncc4)nnc3s2)o1	/	?	-1%	-1	29	/
OCCC1CN(Cc2cccn2-c2cccnc2)CCN1Cc1ccc(F)cc1 (stereo not given)	/	4%	/	/	/	6%
Cc1ccc(S(=O)(=O)NCC2CCC(C(=O)NCc3cccnc3)CC2)cc1 (stereo not given)	/	6.3µM*	/	/	/	7%
CCOc1ccc(N/C(C)=C\C(=O)c2ccc3c(c2)OCCO3)cc1	/	13µM*	/	/	/	22%
C=CCNC(=O)CNS(=O)(=O)c1ccc(F)cc1	32µM*	?	0%	-2	53	25%[38.3 µM]
c1ccc(-n2ncc3c(NCCN4CCOCC4)ncnc32)cc1	?	?	0%	-6	13	-2%[38.3 µM]
Cc1cc(Cl)ccc1NC(=O)C(=O)NCc1ccco1	/	/	/	-2	/	/
COC(=O)[C@@]1(Cc2ccccc2)[C@H]2c3cc(C(=O)N4CCCC4)n(CCN4CNCC4=O)c3C[C@H]2CN1C(=O)c1ccccc1	-1%	-4%	2%	/	/	-9%
O=C1S/C(=C\c2ccc(N3CCOCC3)o2)C(=O)N1Cc1ccc(F)cc1	?	8.9µM*	-18%	-2	45	13%[38.3 µM]
COc1ccc(Cl)cc1NC(=O)CSC1=Nc2ccccc2C2=NC(CC(=O)NCc3ccc4c(c3)OCO4)C(=O)N12 (stereo not given)	/	/	/	11	/	/
O=C(c1ccc(S(=O)(=O)NCc2ccco2)cc1)N1CCN(Cc2ccc3c(c2)OCO3)CC1	/	18%	/	/	/	4%
Cc1nnc(NC(=O)C2CCCO2)s1 (stereo not given)	13µM*	8.9µM*	5%	12	?	8%
